Bioassay records (PubChem)
IL-1B inflam inh: blocks inflammasome-driven IL-1 beta release; activity change, % at 57.5 µM; AID 743279; 4.7% of 360,000 active; THP-1 LPS/ATP IL-1B secretion, AlphaLISA, 16 h; active compounds read low; in the data active means activity change below about -50%; inconclusive means mostly about -30% to -49%
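THP-1 cells pretreated 1 hr with compounds (up to 57.5 uM final), then stimulated with LPS (250 ng/mL final) plus ATP (1.25 mM final); secreted IL-1B measured by AlphaLISA after 16 hr, decreased signal indicating inhibition.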
Giardia kill: kills Giardia lamblia; Giardia lamblia trophozoite viability; AID 540267; activity change, % at 7.66 µM, hits read low; 0.15% of 340,000 active; in the data active means activity change below about -80%; inconclusive means between about -30% and that limit;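 further: parasites exposed to compound for two days anaerobically before the ATP read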
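Giardia lamblia trophozoites (100 cells/well) were incubated with compounds for 48 h at 37 deg C under anaerobic conditions. Viability was read as ATP content by one-step luminescence after 15-30 min at room temperature.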
ELG1 repair inh: inhibitors of ELG1-dependent DNA repair in HEK293T cells | AID 504467 | 2.3% of 330,000 active | HEK293T ELG1-luciferase reporter, luminescence, 16 h; DNA damage induced by 5-fluorouridine | Potency, µM (highest dose often 46.1 µM), for inactives: at the top dose activity change, negative = inhibition, hits mostly inhibitors; further: potency means the concentration at half of the fitted maximal effect; nearly all actives have a fitted effect of over 55% in size
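DMSO vehicle served as the neutral condition. Each well held 2,000 cells given 5-fluorouridine plus compound; after 16 hr at 37 °C/5% CO2, ONE-Glo was added and luciferase measured 30 min later.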
TDP1 block: blocks human tyrosyl-DNA phosphodiesterase 1. Q9NUW8. recombinant TDP1, AlphaScreen DNA substrate cleavage. Potency, µM (highest dose often 130 µM), for the others: at the top dose activity change, negative = inhibition, hits mostly inhibitors. 0.28% of 350,000 active. AID 485290; further: potency means the concentration at half of the fitted maximal effect; nearly all actives have a fitted effect of over 40% in size
Target sequence (Q9NUW8 whole entry, looked up): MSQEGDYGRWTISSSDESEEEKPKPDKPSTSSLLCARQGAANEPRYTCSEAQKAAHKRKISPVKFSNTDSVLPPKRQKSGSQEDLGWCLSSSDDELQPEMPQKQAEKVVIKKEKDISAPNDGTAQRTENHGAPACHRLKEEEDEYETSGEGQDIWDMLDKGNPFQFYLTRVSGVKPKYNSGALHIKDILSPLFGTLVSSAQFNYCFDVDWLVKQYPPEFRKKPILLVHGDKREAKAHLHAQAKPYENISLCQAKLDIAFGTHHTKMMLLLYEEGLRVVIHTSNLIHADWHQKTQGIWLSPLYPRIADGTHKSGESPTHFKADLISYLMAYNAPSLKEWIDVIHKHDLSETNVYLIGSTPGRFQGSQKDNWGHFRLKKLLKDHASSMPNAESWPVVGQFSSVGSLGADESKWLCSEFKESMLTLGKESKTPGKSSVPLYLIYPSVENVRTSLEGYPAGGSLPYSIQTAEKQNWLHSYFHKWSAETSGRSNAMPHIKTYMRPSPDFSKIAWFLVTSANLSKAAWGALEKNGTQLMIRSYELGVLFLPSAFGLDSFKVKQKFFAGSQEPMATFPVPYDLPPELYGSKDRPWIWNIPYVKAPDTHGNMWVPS
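Tdp1 1 nM final; 15 min RT w/ cpd; substrate 15 nM, 5 min; beads 10 ug/ml, 10 min; AlphaScreen read. Neg ctrl: no enzyme.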
TDP1 cell noCPT: qHTS for Inhibitors of human tyrosyl-DNA phosphodiesterase 1 (TDP1): qHTS in cells in absence of CPT. DT40 Tdp1-/- hTDP1 cells, no CPT, ATP luminescence, 48 h. Potency, µM (series often up to 46.2 µM), for the others: at the top dose activity change, negative = growth inhibition, usual class: inhibitors. 15% of 420,000 active; further: potency means the concentration at half of the fitted maximal effect; nearly all actives have a fitted effect of over 55% in size
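Compound effects on proliferation are scored in DT40 Tdp1-/-;hTDP1 cells in the absence of CPT. ATP levels (CellTiter-Glo luminescence) are recorded after a ≥48 hr, 37 °C incubation.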
DT40 TDP1 CPT: growth inhibition of DT40 Tdp1-/-;hTDP1 cells with camptothecin (screen for TDP1 inhibitors) | chicken DT40 Tdp1-/-;hTDP1 cells + 20 nM CPT, ATP luminescence, 48 h | Potency, µM (highest dose often 46.2 µM), inactives show top-dose activity change, negative = growth inhibition, most hits filed as inhibitors | 12% of 420,000 active | AID 686979; further: potency means the concentration at half of the fitted maximal effect; nearly all actives have a fitted effect of over 55% in size
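Cell growth measured by CellTiter-Glo luminescence after a minimum 48 h, 37 C compound exposure with 20 nM CPT in Tdp1-knockout DT40 cells stably expressing hTDP1, seeded 400/well; qHTS titration format.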
* = called active by the depositor; ? = inconclusive; . = not tested or not shown; ! = not confirmed by another sample; [ ] = dose if it differs, or a comment. Compounds with a hit are over-represented: about 19% of the library has one in this group of screens. Unless noted, the call rests on the fitted dose curve; in most records, active means well fitted curve in the direction sought with a large enough effect; inconclusive means small, poorly fitted or top-dose-only effect, or another doubt; inactive means no such curve, though single readings can be large; an effect the other way counts as inactive or inconclusive. On the % scale 0 is the no-effect control and ±100 the full control effect.

SMILES	IL-1B inflam inh	Giardia kill	ELG1 repair inh	TDP1 block	TDP1 cell noCPT	DT40 TDP1 CPT
Cc1nnc(NC(=O)c2nc(S(=O)(=O)Cc3ccccc3C)ncc2Cl)s1	-94.0*	10.4	20.6µM*	-4.5%	11.6µM*	14.6µM*
COc1ccc(NC(=O)CN(c2ccc(OC)c(Cl)c2)S(=O)(=O)c2ccccc2)c(OC)c1	38.9	11.5	-20.0%	.	23.1µM*	?
CC(=O)C1CCC2C3CC(C)C4=CC(=O)CC[C@@]4(C)C3C(O)C[C@@]12C (stereo not given in full)	.	.	.	9.0%[56.1 µM]	?	?
CC(=O)c1c(O)c(C)c(O)c2c1OC1=CC(=O)C(C(C)=O)C(=O)C12C (stereo not given)	.	.	.	14.3%	0.1%	2.6%
Cc1cc2c(cc1S(=O)(=O)N1CCc3ccccc31)NC(=O)CO2	-78.5*	-9.2	-15.6%	0.0%	?	-17.3%
Cc1ccc(-c2ccc(SCC(=O)Nc3ccc4c(c3)OCCO4)nn2)cc1	-7.3	-11.5	?	-3.4%	?	?
COc1ccc(NC(=O)C2(C)CCN2Cc2ccc(OC)c3ccccc23)cc1OC (stereo not given)	-26.2	.	.	.	23.1µM*	?
Cc1ccc(-c2nc(C(=O)NCC3CCCO3)cc3c2[nH]c2ccccc23)cc1 (stereo not given)	-59.5*	14.7	?	.	1.84µM*	2.31µM*
O=C(CN(CC1CCCO1)C(=O)CNS(=O)(=O)c1ccc(F)cc1)NC1CCCC1 (stereo not given)	-10.1	-19.2	0.2%	.	-24.0%	-4.3%
CN(C)/C=C(\C(=O)c1ccc(F)cc1F)c1nnnn1-c1ccccc1	2.9	0.7	-9.1%	2.6%	-7.6%	3.7%
COC1=CC(=O)c2c(ccc3ncnc(N)c23)C1=O	-112.3*	44.1	.	.	0.291µM*	0.206µM*
CCOC(=O)c1[nH]c(C)c(CCC(=O)N2CCN(c3ccc(OC)cc3)CC2)c1C	.	.	.	8.1%	?	-20.8%
NC(Cc1ccc(Cl)cc1)c1csc(Nc2cc(NCCCO)ncn2)n1 (stereo not given)	-60.1*	.	.	.	14.6µM*	?
O=C1C(Oc2ccccc2)C(c2cccs2)N1Cc1ccc2c(c1)OCO2 (stereo not given)	-4.5	1.6	-6.2%	-7.8%	-28.7%	-14.8%
O=C1c2ccccc2C(=O)c2c(NCc3cccnc3)cccc21	-12.4	-14.4	-14.3%	11.1%	?	?
COc1ccc(CN2CCCC(C(=O)N3CCCC3)C2)cc1 (stereo not given)	13.5	5.5	-13.5%	-2.9%	9.4%	2.0%
CCOC(=O)c1ccc(N2C(=O)Cc3ccccc3C2=O)cc1	-11.1	9.6	-0.4%	2.7%[0.0935 µM]	?	?
COc1ccc(CN2C(=O)CN(S(C)(=O)=O)CC2(C)C(=O)Nc2c(C)cccc2C)cc1 (stereo not given)	0.0	.	.	.	20.4%	7.7%
CCN(CC)c1nn2c(=O)c(C(=O)NCc3ccc(N(C)C)cc3)cnc2s1	.	.	.	-1.9%	-22.2%	-13.5%
COc1cccc(C(=O)Nc2ccc(C(=O)c3ccncc3)cc2)c1	-9.8	-1.3	?	.	?	?
CSc1nc2ccc(NC(=O)c3nn(C(C)C)c(=O)c4ccccc34)cc2s1	-52.1*	-1.6	?	3.4%	?	18.4µM*
O=C1CCN(Cc2ccccc2)C=C1c1ccc(C(F)(F)F)cc1	16.0	-17.8	4.8%	1.4%	?	?
CC(C)(C)C1CCc2c(sc3nc(SCC(=O)O)nc(N)c23)C1 (stereo not given)	-0.1	-7.0	?	3.6%	-5.2%	3.1%
CCC(=O)NC(c1ccc(C)s1)c1cc(Cl)c2cccnc2c1O (stereo not given)	.	.	.	0.1%	.	.
N#CC1=C(N)OC2=C(CCc3ccccc32)C1c1ccccc1 (stereo not given)	13.0	-8.6	?	2.7%	0.92µM*	0.82µM*
SMILES	IL-1B inflam inh	Giardia kill	ELG1 repair inh	TDP1 block	TDP1 cell noCPT	DT40 TDP1 CPT
C=CCOc1ccccc1CNc1ccc2[nH]c(=O)[nH]c2c1	22.6	-4.1	?	2.6%	20.6µM*	?
CC(NC(=O)c1cc(F)ccc1F)c1nnc2n1CCN(Cc1ccccc1O)CC2 (stereo not given)	.	.	.	.	-26.9%	-15.6%
COc1cc(CN(C(=O)COc2ccc(C)c(C)c2)c2ccccn2)cc(OC)c1OC	.	.	.	6.8%	8.2µM*	7.31µM*
Cc1[nH]n2c(=O)cc(-c3ccc(Cl)cc3)nc2c1-c1ccccc1	.	.	.	13.6%	0.92µM*	0.651µM*
O=C(Cc1ccc(S(=O)(=O)N2CCOCC2)s1)Nc1cc(Cl)ccc1Cl	-56.6*	10.4	?	4.4%	-15.3%	3.7%
O=C(CCl)N1CCCC1c1ccc2c(c1)OCCO2 (stereo not given)	-102.5*	-2.7	?	.	1.16µM*	0.731µM*
O=c1oc2cc(Br)ccc2n1CSC1=NCCS1	-65.5*	?	?	-9.6%	18.4µM*	20.6µM*
Cc1ccc(C)c(NC(=O)CSc2n[nH]c(-c3ccccn3)n2)c1	60.2	12.9	?	10.3%[0.0935 µM]	18.4µM*	23.1µM*
CC(C)(C)c1ccc(-n2ncc3c2CCCC3NC(=O)CN2CCCCC2=O)cc1 (stereo not given)	12.2	-4.8	-10.0%	2.3%	?	16.4µM*
CCCSc1ccc2nc(-c3ccccc3)cn2c1	-4.3	?	?	2.8%	16.4µM*	18.4µM*
Cc1cccc(CNC(=O)CCCN2C(=O)COc3ccc(C)cc32)c1	.	.	.	5.1%	?	14.6µM*
CN(C)N(Cc1ccccc1)C(=O)C(O)(c1ccccc1)c1ccccc1	-5.9	-20.9	?	.	25.9µM*	?
Cc1ccc(S(=O)(=O)N2CC=C(c3c(C)n(C)c4ccccc34)CC2)cc1	15.5	1.4	-0.1%	5.8%	16.4µM*	?
COc1cccc(NC(=O)COc2nc3ccccc3nc2C)c1	23.9	-23.7	5.1%	2.6%	-1.3%	5.3%
CC(C)CCNC(=O)c1cc(Sc2ccc(F)cc2F)nc2ccccc12	.	.	.	2.6%	?	?
CCN(CC)C(=O)N1CCN(C(=O)N(CC)CC)CC1	36.5	11.7	-18.6%	4.9%	-0.6%	3.3%
CN1CCN(C2Cc3ccccc3Sc3cc(C(F)(F)F)ccc32)CC1 (stereo not given)	-97.6*	4.3	.	.	16.4µM*	?
COc1cc2c(cc1OC)CN(C(=O)c1cccc(S(=O)(=O)N(C)C)c1)CC2	10.3	1.4	0.0%	.	-0.2%	-10.2%
COc1ccccc1CNc1nc(C)c(C(=O)N(C)C)s1	37.5	-7.4	11.1%	13.0%	?	?
O=C(NCc1nnc2n1CCN(Cc1cc3c(cc1Cl)OCO3)CC2)C1CCOC1 (stereo not given)	.	.	.	.	-3.6%	7.4%
